Source: PubChem BioAssay AID1491 (National Center for Advancing Translational Sciences (NCATS), 2009)
Values joined by “and” are separate entries in the source; they are usually repeats but may differ in a detail not shown here. Equal values may be shown once. Inconclusive results are not listed. Active and inactive are the calls of the source. Calls follow the shape of the dose curve; as a rule, active = well fitted inhibition curve with a large enough effect in the main read-out, with a control signal flat; inconclusive = small, poorly fitted or top-dose-only effect, or a change in a side signal; inactive = flat fitted curve, though single readings scatter.

target: Neuropeptide S receptor (Homo sapiens) (UniProt Q6W5P4); experiment: Confirmation Concentration-Response Assay for Antagonists of the Neuropeptide S Receptor: cAMP Signal Transduction; settings: CHO-NPSR cells, cAMP TR-FRET, antagonist mode; series mostly up to 22.3 µM; activity change, negative = inhibition: at the top concentration;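 as to activity change, negative = inhibition: 0% = DMSO with NPS and full inhibition = wells lacking NPS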
Source text: NIH Chemical Genomics Center [NCGC] NIH Molecular Libraries Probe Production centers Network [MLPCN] MLPCN Grant: X01-DA026210-01 Assay Submitter (PI): Heilig, Markus Alexander NCGC Assay Overview: Neuropeptide S receptor (NPSR), previously known as GPR154, is a recently de-orphanized G protein coupled receptor. Its endogenous ligand is the 20 amino acids peptide Neuropeptide S (NPS). […] NPS and its receptor are found in various tissues. Specifically they are highly expressed in brain areas that have been implicated in modulation of arousal, stress and anxiety. Central administration of NPS in mice produces an unusual profile of activity by inducing wakefulness and arousal, while at the same time suppressing anxiety. Therefore, NPSR may represent a novel drug target for the treatment of sleep and anxiety disorders. To identify NPSR antagonists, we developed a cell-based cAMP assay. NPS can stimulate the production of cAMP in Chinese hamster ovary cells stably expressing NPS receptor. This change in intracellular cAMP level can be detected by a homogeneous LANCE cAMP assay based on the TR-FRET (time resolved fluorescence resonance energy transfer) between a europium-labeled cAMP tracer complex and a cAMP-specific antibody labeled with Alexa Fluor 647. The europium-labeled cAMP tracer complex is formed by the tight interaction between Biotin-cAMP (b-cAMP) and streptavidin labeled with Europium-W8044 chelate (Eu-SA). Light pulse at 320 nm excites the europium of the cAMP tracer and the energy emitted is transferred to the Alexa molecule bound to the cAMP antibody, generating a TR-FRET signal at 665 nm. Residual energy from the europium will produce a light at 620 nm. The native unlabeled cAMP from cell lysates competes with the europium-cAMP tracer for antibody binding and reversely reduces the emission signal of Alexa by interrupting FRET between the two labeled molecules. Both emission signals from the FRET donor (620 nm) and the acceptor (665 nm) can be detected by a plate reader in the TRF mode. Expression of result in fluorescence ratio (665 nm/620 nm) helps to normalize differences due to cell density and reagent dispensing. This assay was successfully optimized to a 1536-well plate format. Select compounds from the primary screen (AID 1461) were chosen for confirmation based on potency, efficacy, SAR, and activity across other assays in PubChem and at NCGC. Other compounds are analogs of active compounds from the primary sceen.
NCGC Assay Protocol Summary: A Chinese hamster ovary (CHO) cell line stably expressing the NPS receptor (CHO-NPSR) was obtained from Dr. Heilig lab at NIAAA and maintained in F-12 Kaighn's media (Invitrogen, Carlsbad, CA, 21127) supplemented with 10 % FBS, 100 units/ml penicillin, 100 ug/ml streptomycin and 250 ug/ml geneticin at 37C, 5% CO2 in a humidified atmosphere. Before the assay, aliquots of cells were frozen and stored at -135C. The assay was performed in 1536-well format. Data are reported for both the ratio of the two emission wavelengths, and also for the component 'donor' channel, Em2=620. […] IC50 values were determined from concentration-response data modeled with the standard Hill equation. NPS 1536-well assay protocol: (1) Fresh or frozen CHO-NPSR cells were suspended in F-12 Kaighn's media supplemented with 10 % FBS, 100 units/ml penicillin and 100 ug/ml streptomycin. Cells were plated at 4 ul/well (1200 cells) to white, tissue culture treated 1536-well plates, and then cultured at 37C, 5 % CO2 for 16 to 30 hours. (2) Add 23 nl/well of compound in DMSO solution. The final titration for each compound was between 0.6 nM and 46 uM. (3) Add 1 ul of stimulation reagent (1X HBSS buffer, 5 mM HEPES, 0.1% BSA, 500 uM RO-201724 (Sigma-Aldrich, B8279), 1.5% Alexa 647-labeled anti-cAMP antibody (from Perkin Elmer), 100 nM NPS) (4) Incubation at 37C, 5 % CO2 for 60 min. (5) Add 1 ul/well detection reagent. […]
Potency is read from the fitted curve at half-maximal effect.

Chain of Neuropeptide S receptor (Homo sapiens) (Q6W5P4 whole entry, looked up): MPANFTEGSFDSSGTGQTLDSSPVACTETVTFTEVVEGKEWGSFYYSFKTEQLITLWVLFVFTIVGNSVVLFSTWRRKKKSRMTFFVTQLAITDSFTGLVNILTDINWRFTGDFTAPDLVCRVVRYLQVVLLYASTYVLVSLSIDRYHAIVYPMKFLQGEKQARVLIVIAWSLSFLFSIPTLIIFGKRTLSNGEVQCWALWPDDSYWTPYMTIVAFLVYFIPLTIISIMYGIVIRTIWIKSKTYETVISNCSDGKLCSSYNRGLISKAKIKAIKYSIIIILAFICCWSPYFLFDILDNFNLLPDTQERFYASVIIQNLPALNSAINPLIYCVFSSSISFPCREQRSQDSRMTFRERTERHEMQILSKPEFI

Row | SMILES | Potency | activity change, negative = inhibition
1 | COc1cccc(C2c3c(ncn(CCN4CCOCC4)c3=N)Oc3ccc4ccccc4c32)c1 (stereo not given) | 2.51 µM (active) and 10 µM (active) | –
2 | N=C1c2ccccc2CN1c1ccc(N2CCOCC2)c(S(=O)(=O)Nc2ccc(Cl)cc2)c1 | 4.47 µM (active) | –
3 | CC1=C/C(=N\NC(=S)Nc2cccnc2)CC(C)(C)C1 | – | -12.3% (inactive)
4 | CC(=O)n1nc2nc(C)cc(C)c2c1N | – | 8.9% (inactive)
5 | CCc1ccc2oc(-c3cc(N)cc(C)c3O)nc2c1 | – | 14.2% (inactive)
6 | COCCCn1c(SCc2cc(=O)[nH]c3ccccc23)nnc1-c1ccco1 | – | 18.1% (inactive)
7 | Cc1ccc(-n2ncc3c(NCc4ccc5c(c4)OCO5)ncnc32)c(C)c1 | – | -21.2% (inactive)
8 | CCC(=O)O[C@]1(C(=O)CCl)[C@@H](C)C[C@H]2[C@@H]3CCC4=CC(=O)C=C[C@]4(C)[C@@]3(F)[C@@H](O)C[C@@]21C | 11.2 µM (active) | –
9 | COc1ccccc1C1c2c(ncn(-c3ccccc3)c2=N)Oc2ccc3ccccc3c21 (stereo not given) | 17.8 µM (active) | –
10 | CC(=O)c1c(C(C)=O)c(C)n(NC(=O)c2cccnc2)c1C | – | 0.909% (inactive)
11 | CCC(c1nnnn1C1CCCC1)N1CCN(c2ccccc2)CC1 (stereo not given) | – | -5.45% (inactive)
12 | Cc1ccc(S(=O)(=O)Nc2cccc3ncccc23)s1 | – | -10.1% (inactive)
13 | COc1ccc(NC(=O)/C(Cl)=C(/Cl)S(=O)Cc2ccc(C)cc2)cn1 (stereo not given) | 2.24 µM (active) | –
14 | O=C(c1ccccc1)N(C(=O)c1ccccc1)c1ncnc2c1C(c1ccccc1)c1c(ccc3ccccc13)O2 (stereo not given) | 3.16 µM (active) | –
15 | COc1ccc(/C=N/n2cncn2)cc1Cn1cc([N+](=O)[O-])cn1 | – | 0.869% (inactive)
16 | Cc1ccc2nc3ccc(N4CCCCCCC4)nn3c(=O)c2c1 | – | -5.95% (inactive)
17 | O=C1CC(NCc2ccncc2)C(=O)N1c1ccccc1 (stereo not given) | – | 7.53% (inactive)
18 | O=C(CSC1=NCCS1)Nc1ccnc2ccccc12 | – | -13.8% (inactive)
19 | COc1cccc(C2c3c(ncn(CCCN4CCOCC4)c3=N)Oc3ccc4ccccc4c32)c1 (stereo not given) | 14.1 µM (active) | –
20 | Cn1c(COc2ccccc2)nnc1SCc1cc(=O)[nH]c2ccccc12 | – | -3.92% (inactive)

Row | SMILES | Potency | activity change, negative = inhibition
21 | CN(C)c1ccc(N2CN=C3SCC(=O)N3C2)cc1 | – | 20.4% (inactive)
22 | CN(Cc1cc(=O)[nH]c2ccccc12)C(=O)c1ccccc1 | – | -1.96% (inactive)
23 | COCCCn1cnc2c(c1=O)c1nc3ccccc3nc1n2CCc1ccccc1 | – | 9.86% (inactive)
24 | Cc1ccc(Nc2cc(C)nn2-c2nc(C)cc(C)n2)cc1 | – | -9.37% (inactive)
25 | C(=C\c1ccccc1)/C=N/N1CCN(c2ccccn2)CC1 | – | 5.88% (inactive)
26 | N=c1c2c(ccn1-c1ccccc1)Oc1ccc3ccccc3c1C2c1ccccc1 (stereo not given) | 2.51 µM (active) | –
27 | CCOC(=O)c1cnc(Nc2nc3ccccc3o2)nc1CSC(=S)N(CC)CC | – | -11.7% (inactive)
28 | CCCCCN1C=CC=C/C1=C\C=C(C#N)C#N | – | -10.9% (inactive)
29 | COc1ccc(-c2cc(N)n(S(=O)(=O)c3c(F)c(F)c(F)c(F)c3F)n2)cc1OC | 7.08 µM (active) | –
30 | O=C(O)C1CCN(c2nc(-c3ccccc3)nc3c2oc2ccccc23)CC1 | – | -13.7% (inactive)
31 | Cc1nn(C)cc1/C=N/NC(=S)Nc1ccccc1 | – | -0.853% (inactive)
32 | COc1ccc(CCNC(=O)CC(c2ccccc2)c2cccc(C)c2O)cc1OC (stereo not given) | – | -8.59% (inactive)
33 | COc1ccc(N(CC(=O)Nc2cccc(SC)c2)S(C)(=O)=O)cc1Cl | – | -14.4% (inactive)
34 | COc1ccc(C(=O)N(Cc2ccco2)Cc2cccs2)c(O)c1 | – | -4.04% (inactive)
35 | CN(CC(=O)NCc1ccc(F)cc1)S(=O)(=O)c1cccc2nsnc12 | – | 7.19% (inactive)
36 | C=CCn1c(SCCN2C(=O)c3ccccc3C2=O)nc2scc(-c3ccccc3)c2c1=O | – | -9.23% (inactive)
37 | O=[N+]([O-])c1ccc(-c2nc(C(Cl)Cl)c3ccccc3n2)cc1 | – | -10.6% (inactive)
38 | CC1C(c2ccccc2)N(C)C(c2ccccc2)CC1(O)c1ccccc1 (stereo not given) | – | -5.26% (inactive)
39 | CC(C)Cc1nc(N2CCN(C(=O)c3ccccc3)CC2)c(C#N)c2c1CCC2 | – | -10.7% (inactive)
40 | Cc1nnc(NC(=O)c2cccc(S(=O)(=O)N3CCc4ccccc43)c2)s1 | – | -8.24% (inactive)
